Measured values from the emibetuzumab library of Makowski et al. (2022).
Some of the results follow. The hit rate among all sequences tested is not known here.

B1: VH:VL chains; a variant is named by its letters at X, in order (parent)
chain 1: QVQLVQSGAEVKKPGASVKVSCKASGYTFTDYXMHWVRQAPGQGLEWMGXVNPNXXXTTYNQKFEGRVTMTTDTSTSTAYMELRSLRSDDTAVYYCARXNXLDXWGQGTTVTVSS
chain 2: DIQMTQSPSSLSASVGDRVTITCSVSSSVSSIYLHWYQQKPGKAPKLLIYSTSNLASGVPSRFSGSGSGTDFTLTISSLQPEDFATYYCQVYSGYPLTFGGGTKVEIK

Variants of: B1
Assay: yeast display scFab, FACS + sequencing
Details: with MET
Procedure, shortened: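 Antigen binding was called positive for sequences present in both antigen-positive samples and negative for those present only in the input. These calls came from deep sequencing, in two replicates, of round-3 sorted and input populations from a heavy-chain CDR mutant scFab yeast surface library. The library was first enriched twice magnetically on HGFR-Fc-coated Protein A beads and then by FACS, gating the top 50% antigen-positive cells after 3 h labelling at room temperature with 1 nM HGFR-Fc plus anti-Myc in PBSB with 1% milk.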

Variant	antigen binding call
DAGTDAGD	no binding
YRAGDSSA	binds
DRAGDDLA	no binding
YRTGDSAA	binds
DRAGDSSA	no binding
YRTGDSSA	binds
SAAGGAAD chain 1 L45S	no binding
DTREGDVY	no binding
VKERGDGV	no binding
FARENFLA chain 1 V51A	no binding
VAKADDWF	no binding
YGTRSAAD	no binding
YAGRAAWD	no binding
YRTRSAGD	binds
YRGRSAWD	binds
YRTRSAWD	binds
YRTRAAWD	binds
SEEEGDWV	no binding
AKEADDVA	no binding
YTGTSDLV	no binding
VTTKSDSV	no binding
VTTRADVA	no binding
VRRRGSGD	binds
FRRRGSGD	binds

Variant	antigen binding call
VEEEGAGD	no binding
VEKEGAGD	no binding
VRRRGAGD	binds
VGGGGDGS	no binding
DTTGGDGV	no binding
SEKKSAGA	no binding
VKGKGAAF	no binding
YRGKGAAF	binds
YRAGGAAF	binds
YGARGAAF	no binding
YEGGGDWF	no binding
YRGGGAAF	binds
YRGGDAAF	binds
FAGGGDAV	no binding
VRERGDAA	no binding
VRAGGDAV	binds
VRAGDDAV	no binding
VRAGGDAA	binds
VRGGGDAA	no binding
VRTKADAV	no binding
YRRESAGF	binds
YRKGGAWF	binds
YRRGDAAF	binds
DRRGDDVF	no binding

Variant	antigen binding call
YRRGGAGF	binds
VAEKDDGS	no binding
SGGTGDVF	no binding
FTGEADAS	no binding
AARADSWV	no binding
YRRGSAGF	binds
YRKGGAGF	binds
ARRGGSGF	no binding
YRRGDAGF	binds
YRRGSSGF	binds
YAGGDDGA	no binding
SETTDSSA	no binding
DAGGGYGV	no binding
AGERNVAS	no binding
YRRGGALV	binds
YRRKGALV	binds
YRRKGASV	binds
ATKAASWV	no binding
FRGGGSGS	binds
FRGGDYGS	no binding
FRGGSSGS	binds
ATTGGDWD	no binding
YRKRGAAA	binds
YRKRGAGA	binds

Variant	antigen binding call
VTGEDAGS	no binding
YRERSDVS	no binding
YRGKGALS	binds
YKTGGASS	binds
YKGRGAAS	binds
YTGTSDVS	no binding
YAGRGSAS	no binding
YRGGGDVS	binds
YAGRGDAS	no binding
YTGTSDVY	no binding
FTRGADAV	no binding
DAGGDDVY	no binding
VRGRGALS	binds
YAGRGDVS	no binding
YKGRGALS	binds
YKTRGAVS	no binding
YKGRGAVS	binds
YKGRGASS	binds
YKGEGFSS	no binding
VETEGAVY	no binding
DKEGGDGV	no binding
AATTDSGV	no binding
VREGDDAV	no binding
YRGGGALS	binds

Variant	antigen binding call
DRGGGDAS	no binding
YRGGSDGS	binds
YRGKSDGS	no binding
YRGRGALS	binds
DRAGDDGS	no binding
SEARSDVV	no binding
FRTRGAVV	binds
YKERGDVV	binds
SKERGDVV	no binding
YRERGAVV	binds
YKGEGDVV	no binding
FRERGAVV	binds
SRTRGFVV	no binding
DREEGAVV	no binding
VAETAAAA	no binding
AEARAAGS chain 1 V37I	no binding
VARAADAD	no binding
ATGEGDWS	no binding
VGATSFSA	no binding
YKAGGSGV	binds
YKERASGV	no binding
YEKGGDGV	no binding
YKGAASGV	no binding
YKGGSSGV	binds

Variant	antigen binding call
YKKGGSGV	binds
YKGGSFGV	no binding
FTGTSAAF	no binding
VTEGDDVF	no binding
YRKGSAWD	binds
YRKGSSWD	binds
DGKEGYWA	no binding
DAEGDDGA	no binding
YRGAGSVD	binds
FRGAGSVD	binds
YRGAGFVD	no binding
FRGAGSVA	binds
YRGAGSLD	binds
SKTKSDVA	no binding
SKERGDWV	no binding
VERKGYLA	no binding
VETGNSSA	no binding
AGGGNAGD	no binding
VRRGSSLF	binds
VRGRSDVF	no binding
VRRGSSAF	binds
VRGGDDVF	no binding
VGGTSSAD	no binding
VREAADSF	no binding

Variant	antigen binding call
VRRGSSAD	binds
VRGRSSLF	binds
DAKENAVY	no binding
YTGGDDVY	no binding
VAEATDLY	no binding
DAGGASLD	no binding
STATADVA	no binding
SAGEGDWV	no binding
AKTRDFVA	no binding
DTAGDAAV	no binding
FKAEAFSF	no binding
VKETSVLF	no binding
VRTEDDAS	no binding
FERTSALF	no binding
VAKRDSAS	no binding
FKRGSSLF	binds
VRRGSSAS	binds
VKRGSSLF	binds
VAGTGSSV	no binding
DAEATDGA	no binding
DATGGDGY	no binding
DTGGSASA	no binding
YRKGGAVD	binds
YRKRGAVD	binds

Variant	antigen binding call
YRKRGAAD	binds
YAKRDAGD	no binding
YRKRGAGD	binds
AKATADVD	no binding
DTGGGDAV	no binding
YRGAGSAD	binds
YRGAGAAD	binds
YKGAGSAD	no binding
YAGAGSAD	no binding
YKGKGAWV	binds
YKGKSAWV	binds
YKTKSDWV	no binding
VKGKGDWV	no binding
YAGKGAWV	no binding
DEGGTDSA	no binding
SKRRSVGA	no binding
SKGKGSAA	binds
SKAKGSAA	binds
SEEEGSAA	no binding
YKGKGSAA	binds
SKGKGVGA	binds
YKGKGFAA	no binding
SKGKGSSA	no binding
AARADSGD	no binding

Variant	antigen binding call
DEGRSVAA	no binding
DAARAVSS	no binding
VAKADALD	no binding
FKGEGDSA	no binding
YRGKGSAA	binds
VKGKGSAA	binds
VRAGGDSF	no binding
VRERGDWF	no binding
VRARGSSF	binds
YRERGSSF	binds
VTAESSSF	no binding
VRERGSSF	binds
YAEGASSF	no binding
AETAGAAA	no binding
DAATAYGS	no binding
FRGTGSGD	no binding
FATRASGD	no binding
FRTKGSGD	binds
FRGKGSGD	binds
FATKGFGD	no binding
